This is part of a sample that, as a whole, favours compounds with a hit. Of some 83,000 tested, about 20% had one in any assay.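 Step 1: grow cells in 96-well plates. Step 2: add test compound at a single concentration. Step 3: incubate 48 h. Step 4: record percent growth.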 Active and inactive are the calls of the source. Rule for the calls: active = growth percent below 10; inactive = the rest.
Assays:
Assay in all cases: NCI-60 one-dose screen, 48 h (100 = growth as untreated, 0 = no growth, -100 = all killed)
EKVX NSCLC = conditions: 10 µM unless noted
SN12C renal = conditions: 10 µM unless noted
UO-31 renal = conditions: 10 µM unless noted
TK-10 renal = conditions: 10 µM unless noted
ACHN renal = conditions: 10 µM unless noted
A498 renal = conditions: 10 µM unless noted
CCRF-CEM leukemia = conditions: 10 µM unless noted
MOLT-4 leukemia = conditions: 10 µM unless noted
SR leukemia = conditions: 10 µM unless noted
RPMI-8226 leukemia = conditions: 10 µM unless noted
OVCAR-8 ovarian = conditions: 10 µM unless noted
OVCAR-5 ovarian = conditions: 10 µM unless noted
OVCAR-4 ovarian = conditions: 10 µM unless noted
SK-OV-3 ovarian = conditions: 10 µM unless noted
IGROV1 ovarian = conditions: 10 µM unless noted
HS 578T breast = conditions: 10 µM unless noted
NCI/ADR-RES ovarian = conditions: 10 µM unless noted
CAKI-1 renal = conditions: 10 µM

Measured: growth

CNC(=O)c1cc(Oc2ccc3nc(NC(=O)c4ccc(CN5CCCN(C)CC5)c(C(F)(F)F)c4)sc3c2)ccn1
active: UO-31 renal 4.18% | ACHN renal 4.16% | CCRF-CEM leukemia 8.38% | MOLT-4 leukemia -35.2% | SR leukemia -59.8% | RPMI-8226 leukemia -31.1% | HS 578T breast -1.04%
inactive: EKVX NSCLC 40.1% | SN12C renal 54.9% | TK-10 renal 47.9% | A498 renal 66.2% | OVCAR-8 ovarian 32.4% | OVCAR-5 ovarian 53.6% | OVCAR-4 ovarian 52.3% | SK-OV-3 ovarian 80.3% | IGROV1 ovarian 60.6% | NCI/ADR-RES ovarian 60.6%

CC(C)(C)CC(C)(C)n1nnnc1C(Nc1ccccc1)c1cc2cccc3ccc4cccc1c4c32 (stereo unspecified)
inactive: EKVX NSCLC 73.5% | SN12C renal 78.4% | UO-31 renal 73.1% | TK-10 renal 94.6% | ACHN renal 87.5% | CAKI-1 renal 55.8% | CCRF-CEM leukemia 86.7% | MOLT-4 leukemia 73.2% | SR leukemia 82.3% | RPMI-8226 leukemia 82.2% | OVCAR-8 ovarian 86.4% | OVCAR-5 ovarian 85.3% | OVCAR-4 ovarian 82.7% | SK-OV-3 ovarian 87.1% | IGROV1 ovarian 92.6% | HS 578T breast 90.3% | NCI/ADR-RES ovarian 81.7%

Cc1ccc(-c2cc3nc(C(Cl)Cl)nc(-c4ccccc4)n3n2)cc1
inactive: EKVX NSCLC 99.6% | SN12C renal 107% | UO-31 renal 91.8% | TK-10 renal 108% | ACHN renal 47.5% | CAKI-1 renal 72.7% | CCRF-CEM leukemia 101% | MOLT-4 leukemia 97% | SR leukemia 85.3% | RPMI-8226 leukemia 82.5% | OVCAR-8 ovarian 92.9% | OVCAR-5 ovarian 103% | SK-OV-3 ovarian 97.9% | IGROV1 ovarian 94.3% | HS 578T breast 109% | NCI/ADR-RES ovarian 79.5%

CN1CCN(Cc2ccc(NC(=O)c3cncc(C#Cc4cnc5ccc(NC6CCOCC6)nn45)c3)cc2C(F)(F)F)CC1
active: EKVX NSCLC -4.66% | SN12C renal 1.01% | UO-31 renal -43.7% | TK-10 renal -11.7% | ACHN renal -95.5% | CAKI-1 renal -46.9% | MOLT-4 leukemia 5.18% | SR leukemia -37.8% | RPMI-8226 leukemia -34.1% | OVCAR-8 ovarian -52.4% | OVCAR-5 ovarian 0.169% | OVCAR-4 ovarian -29.1% | SK-OV-3 ovarian -22.9% | IGROV1 ovarian -21% | HS 578T breast -26% | NCI/ADR-RES ovarian 7.41%

Fc1ccccc1/C=C(/C1=NCCN1)n1cnc2ccccc21
inactive: EKVX NSCLC 95% | SN12C renal 97.4% | UO-31 renal 85.3% | TK-10 renal 99.4% | ACHN renal 97% | CAKI-1 renal 84.1% | CCRF-CEM leukemia 108% | MOLT-4 leukemia 106% | SR leukemia 91.7% | RPMI-8226 leukemia 96.9% | OVCAR-8 ovarian 99.6% | OVCAR-5 ovarian 94.8% | OVCAR-4 ovarian 90.9% | SK-OV-3 ovarian 93.1% | IGROV1 ovarian 95.6% | HS 578T breast 93.3% | NCI/ADR-RES ovarian 104%

Cn1cc(-c2nn3cc(-c4cccnc4)nc3s2)c2ccccc21
inactive: EKVX NSCLC 43.8% | SN12C renal 33.4% | UO-31 renal 32.2% | TK-10 renal 80.5% | ACHN renal 48.1% | A498 renal 36.6% | CCRF-CEM leukemia 38% | RPMI-8226 leukemia 30.4% | OVCAR-8 ovarian 36.4% | OVCAR-5 ovarian 36.6% | OVCAR-4 ovarian 76.6% | SK-OV-3 ovarian 50.7% | IGROV1 ovarian 40.2% | HS 578T breast 31.3% | NCI/ADR-RES ovarian 18.9%

CN1CCN(c2nc(-c3cnc4ccccc4n3)cc3ccccc23)CC1
inactive: EKVX NSCLC 84.9% | SN12C renal 72.6% | UO-31 renal 63.2% | TK-10 renal 99.9% | ACHN renal 84% | CAKI-1 renal 64.1% | CCRF-CEM leukemia 55.6% | MOLT-4 leukemia 54.9% | RPMI-8226 leukemia 56.7% | OVCAR-5 ovarian 91.1% | OVCAR-4 ovarian 100% | SK-OV-3 ovarian 92.1% | IGROV1 ovarian 73.7% | HS 578T breast 85.6% | NCI/ADR-RES ovarian 82.2%
active: SR leukemia 1.45%

Cc1cccc(NC(c2cc3cccc4ccc5cccc2c5c43)c2nnnn2C(C)(C)C)c1C (stereo unspecified)
inactive: EKVX NSCLC 75.2% | SN12C renal 93% | UO-31 renal 66.9% | TK-10 renal 138% | ACHN renal 90.4% | CCRF-CEM leukemia 95% | MOLT-4 leukemia 76% | SR leukemia 86.3% | RPMI-8226 leukemia 86.9% | OVCAR-8 ovarian 92.8% | OVCAR-5 ovarian 87% | OVCAR-4 ovarian 85.2% | SK-OV-3 ovarian 77.4% | IGROV1 ovarian 73.6% | HS 578T breast 88% | NCI/ADR-RES ovarian 89.4%

CCN1CCN(c2cc(C(=O)Nc3nc4ccc(Oc5ccnc(C(=O)NC)c5)cc4s3)cc(C(F)(F)F)c2)CC1
active: UO-31 renal -63.3% | SR leukemia -3.58%
inactive: EKVX NSCLC 92.5% | SN12C renal 75.2% | TK-10 renal 100% | ACHN renal 66% | CCRF-CEM leukemia 65% | MOLT-4 leukemia 52.3% | RPMI-8226 leukemia 33% | OVCAR-8 ovarian 92.4% | OVCAR-5 ovarian 101% | OVCAR-4 ovarian 67.9% | SK-OV-3 ovarian 109% | IGROV1 ovarian 95.8% | HS 578T breast 93.1% | NCI/ADR-RES ovarian 99.6%

Reference: PubChem BioAssay (NCI)
